KCNH2 3.1 inh: blocks the human KCNH2 3.1 channel isoform. U2OS KCNH2 3.1, thallium flux FluxOr; hits give low values. activity change, % (tested at about 1.8 µM). hit rate 0.95% among 340,000. AID 720553;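 active = maximum activity change below -70%; inconclusive = maximum activity change from -70% to -50%; inactive = maximum activity change above -50%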;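 note: thallium influx rate constant from kinetic fluorescence after stimulation buffer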
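Thallium flux via FluxOr fluorescence (Red40 quencher, 45 min loading) in U2OS cells virally expressing the KCNH2 3.1 isoform (1.77 x 10^8 /mL virus, overnight at 37 C). Rate constants from 2-min kinetic reads post-stimulation, normalised to positive and negative controls.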
SW480 rereplic: DNA re-replication induction in SW480 cells. SW480 DNA re-replication, Hoechst DNA content imaging, 48 h. Potency, µM (doses to about 46.1 µM), hits mostly activators. hit rate 1.8% among 340,000; note: nearly all actives have a fitted effect of over 55% in size
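Per well, 250 cells were exposed to pinned compound for 48 hr. Nuclear DNA was visualised with Hoechst (40 min, 37 C) and total object intensity recorded by fluorescence scanning.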
KB-V1 cytotox: kills drug-selected multidrug resistant KB-V1 cells; KB-V1 MDR cells viability, CellTiter-Glo, 72 h; Potency, µM (series often up to 46.1 µM), usual class: cytotoxic; hit rate 3.4% among 400,000; note: nearly all actives have a fitted effect of over 60% in size
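qHTS viability screen in drug-selected KB-V1 MDR cells: 72 h compound treatment at 37 degrees C, ATP luminescence end point.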
MCF10A rerep: induces DNA re-replication in MCF 10a normal breast cells; MCF 10A DNA re-replication, Hoechst nuclear intensity, 48 h; Potency, µM (titrated, usually from 46.1 µM), most hits filed as activators; hit rate 2.9% among 350,000; note: nearly all actives have a fitted effect of over 50% in size
KB-3-1 tox: KB-3-1 parental cell cytotoxicity | KB-3-1 viability, CellTiter-Glo ATP luminescence, 72 h | Potency, µM (doses to about 46.1 µM), usual class: cytotoxic | hit rate 1.4% among 400,000; note: nearly all actives have a fitted effect of over 60% in size
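Here the drug-naive KB-3-1 line serves as comparator for MDR sub-line selectivity; cells received compound titrations, 72 h at 37 °C, then CellTiter-Glo readout.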
hERG WT inh: inhibitors of human wildtype KCNH2 potassium channel | activity change, % at 1.84 µM | hit rate 0.37% among 340,000 | U2OS, BacMam KCNH2, thallium flux FluxOr; hits give low values | Q12809;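 active = maximum activity change below -70%; inconclusive = maximum activity change between -70% and -50%; inactive = maximum activity change above -50%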
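U2OS cells were transduced with wild-type KCNH2 virus (2.03 x 10^8 / mL) for 4 h at room temperature, then cultured overnight at 37 C. Thallium flux was read with FluxOr dye. Rate constants were normalized to DMSO controls.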
A number is an active result; n = inactive; u = inconclusive; x = no result given; [ ] = remark or other dose. Sampled rows, rich in hits. Any-hit rate of the full collection: about 7.6%. Unless noted, calls come from the whole dose curve; as a rule, active = well fitted curve in the direction sought with a large enough effect; inconclusive = small, poorly fitted or top-dose-only effect, or another doubt; inactive = no such curve, though single readings can be large; an effect the other way counts as inactive or inconclusive.

SMILES | KCNH2 3.1 inh | SW480 rereplic | KB-V1 cytotox | MCF10A rerep | KB-3-1 tox | hERG WT inh
CN(C)S(=O)(=O)c1ccc(C(=O)Nc2nc(-c3ccccc3)c(C(=O)c3ccccc3)s2)cc1 | n | n | 16.4µM | n | n | n
CCn1c(/C=C/Nc2ccccc2)[n+](CC)c2ccc(Cl)cc21 | n | n | n | n | u | n
COc1cc(C(C)=O)ccc1OCC(=O)Nc1cc(C)on1 | n | n | u | n | n | n
Cc1cc(Br)ccc1NC(=O)CN1C(=O)C2CC=CCC2C1=O (stereo unspecified) | n | n | n | n | n | n
Cc1ccc(Cl)cc1N(C)C(=O)Cn1ncc2c([nH]c3ccccc32)c1=O | n | 20.6µM | n | u | n | n
COc1cccc(Nc2n[nH]c(=S)s2)c1 | n | n | n | n | n | n
CCN(CC)S(=O)(=O)c1cccc(NC(=O)COc2ccc(Cl)cc2Br)c1 | n | n | 21µM | n | u | n
CCOc1ccc(N(Cc2ccc(OC)c(OC)c2)C(=O)c2ccco2)cc1 | n | n | n | n | n | n
Cc1ccc(C(=O)Nc2cc(C(C)C)c(O)c(C(C)C)c2)cc1 | n | n | 16µM | n | u | n
O=[N+]([O-])c1ccc(N/N=C/c2c[nH]c3ccccc23)cc1 | n | u | u | u | u | n
C(=C\c1ccncc1)/c1ccccc1 | n | n | n | n | n | n
Cc1[nH]n(C)c(=O)c1C(=O)c1c(-c2ccccc2Cl)noc1C | n | u | n | 26µM | n | n
Cn1c(=O)c2c(nc(Oc3ccc(F)cc3)n2Cc2ccc(F)cc2)n(C)c1=O | x | x | u | x | n | x
Cc1ccc(S(=O)(=O)N2c3ccccc3-c3c(ssc3=S)C2(C)C)cc1 | n | u | 20.6µM | u | u | n
CCOC(=O)C(C)Sc1snnc1C (stereo unspecified) | n | n | n | n | n | n
O=C(/C=C/c1ccccc1)NC(NC(=S)Nc1ccc(Cl)cc1)C(Cl)(Cl)Cl (stereo unspecified) | n | u | u | 16µM | u | n
Cc1cc(NC(=O)CSc2nc3c(C)c(C)ccc3cc2C)no1 | n | n | n | n | n | n
COc1ccc(NC(=O)C2c3ccccc3OCC(=O)N2CC(F)(F)F)cc1 (stereo unspecified) | x | x | n | x | n | x
CCOC(=O)C1=CCN(S(=O)(=O)c2ccccc2Cl)C1c1cccc(C)c1 (stereo unspecified) | x | x | u | x | n | x
CCOc1cc(C)c(Cl)cc1S(=O)(=O)n1cnc2ccccc21 | n | n | n | n[0.0737 µM] | n | n
CCOC(=O)/C(Sc1nc(-c2ccccc2)cc(-c2ccccc2)c1C#N)=C(\C)O | n | 12µM | n | 3.7µM | n | n
C=CCC[C@@H](Cc1ccc(F)cc1)C(=O)OC[C@@H](Cc1c[nH]c2ccccc12)NC(=O)[C@H](CC=C)CC(=O)N[C@H](CO)Cc1ccccc1 | n | n | n | 16µM | u | n
C/C(=N\OCC(=O)NC12CC3CC(CC(C3)C1)C2)c1cc2ccccc2o1 | x | u | n | 21µM | n | n
Cc1nc2c3cc(F)ccc3n(Cc3ccccc3F)c2s1 | n | u | u | n | u | n
COc1cc(C(=O)Nc2ccc(Br)cc2C(=O)c2cc(OC)c(OC)c(OC)c2)cc(OC)c1OC | n | 16µM | u | 21µM | u | n
SMILES | KCNH2 3.1 inh | SW480 rereplic | KB-V1 cytotox | MCF10A rerep | KB-3-1 tox | hERG WT inh
O=C(NCC(c1cccs1)N1CCOCC1)c1ccc(Br)o1 (stereo unspecified) | n | 8.2µM | u | u | u | n
COc1cc(NC(=O)N2CCNC2=O)cc(C(=O)Nc2cccc(C(F)(F)F)c2)c1 | n | 5.2µM | n | 2.1µM | 10µM | n
Cc1nnc(SC(C)C(=O)NC2CCCc3ccccc32)n1-c1ccccc1 (stereo unspecified) | n | n | u | n | u | n
COc1ccccc1N1CCN(C(=O)c2oc3ccccc3c2C)CC1 | n | 14.6µM | n | u | n | n
CCOc1cc(/C=C\[N+](=O)[O-])ccc1OCC(=O)Nc1ccccc1C | n | u | n | 2.9µM | n | n
CCc1nnc(NC(=O)CSc2nc(C)cc(C)c2C#N)s1 | n | n | n | u | n | n
COc1cccc(-c2nn(-c3ccc(C)cc3)cc2C(=O)N(C)CC(=O)Nc2cccc(F)c2)c1 | n | n | n | u | u | n
CC(C)c1cccc(-c2ccc3c(c2)S(=O)(=O)c2cccc(C(=O)NCc4ccccc4Cl)c2C3=O)c1 | n | n | n | u | 6.5µM | n
O=C(c1cccc([N+](=O)[O-])c1)n1nc(-c2ccccc2)nc1NCc1ccccc1 | n | n | n | n | u | n
O=C(Nc1cccnc1)c1ccc(COc2ccccc2Br)o1 | n | u | u | 21µM | 16µM | n
Cc1ccc(NC(=S)NCCSc2ccc(Cl)cc2)c(C)c1 | n | u | n | 23µM | n | n
COCCn1c(SCC(=O)N2CCC(C)CC2)nc2ccccc2c1=O | n | n | n | n | n | n
CC1(C(=O)NS(=O)(=O)c2ccc(C#N)cc2)CCN1C(=O)c1ccccc1CCc1ccccc1 (stereo unspecified) | x | x | n | x | n | x
COc1cc(C2c3cc4c(cc3C3OC(=O)C2C3CO)OCO4)cc(OC)c1OC (stereo unspecified) | n | x | 0.206µM | x | u | n
Cc1ccc(NC(=O)[C@@H]2CCCN2C(=O)[C@@H]2Cc3ccccc3CN2)c(C)c1 | n | n | n | n | n | n
COC(=O)Nc1nc(C)c(C(=O)c2ccccc2)s1 | n | 15µM | 7.3µM | 9.2µM | u | n
COc1ccc(O)c(/C=C2/SC(=S)N(Cc3ccccc3)C2=O)c1 | n | n | u | 13µM | u | n
CC(/C=N/n1c(-c2ccc(Cl)cc2)n[nH]c1=S)=C\c1ccco1 | n | n | u | n | u | n
O=C1CCCC2=C1C1(CCCCC1)N=C(Nc1nc3ccccc3s1)N2 | n | n | n | 10µM | n | n
COc1cc(CNCCc2c[nH]c3ccccc23)ccc1OCc1ccccc1F | -79 | n | n | u | n | n
Oc1ccc(-c2nc3c4c(ncn3n2)-c2ccccc2CC42CCCC2)cc1 | n | n | u | 4.6µM | n | n
COc1ccc(CCNC(=O)c2cnn(-c3cccc(C)c3)c2C2CCN(C(=O)OC(C)(C)C)CC2)cc1OC | x | x | n | x | n | x
CC(=O)Nc1cc(-c2nc3ccccc3s2)ccc1C | x | x | n | x | n | x

Assay outcomes from PubChem.
